# VDR inh: vitamin D3 receptor (human) inhibition | P11473 | VDR-SRC2-3 peptide fluorescence polarization, 2 h | Potency, µM, for inactives: max response, negative = inhibition, hits mostly inhibitors | 400,000 compounds, 0.93% hits | AID 504847; also: potency is read from the fitted curve at half-maximal effect; % is scaled to controls: 0 for no effect and ±100 for the full control effect
# Target sequence (P11473 whole entry, looked up): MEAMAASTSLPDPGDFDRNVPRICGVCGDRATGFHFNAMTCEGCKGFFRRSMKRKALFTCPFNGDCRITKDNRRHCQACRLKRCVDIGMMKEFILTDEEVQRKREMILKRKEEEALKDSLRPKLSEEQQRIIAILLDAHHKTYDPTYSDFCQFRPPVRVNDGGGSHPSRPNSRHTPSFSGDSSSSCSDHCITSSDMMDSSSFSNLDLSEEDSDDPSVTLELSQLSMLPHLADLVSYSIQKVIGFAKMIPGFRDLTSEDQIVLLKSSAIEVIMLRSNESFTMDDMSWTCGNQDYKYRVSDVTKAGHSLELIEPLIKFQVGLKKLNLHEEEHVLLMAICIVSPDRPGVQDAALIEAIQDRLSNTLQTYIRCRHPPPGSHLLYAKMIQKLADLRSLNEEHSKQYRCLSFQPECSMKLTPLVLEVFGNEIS
#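 Reagent solutions, kept cold and dark, are dispensed first; compounds are then pinned in at 23 nl, plates briefly spun, and incubated 2 h at ambient temperature. Inhibition of VDR–SRC2-3 peptide binding is read by fluorescence polarization.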
# PLK1 PBD inh: blocks phosphopeptide binding to human PLK1 polo-box domain. Potency, µM, for the others: max response, negative = inhibition, usual class: inhibitors. Plk1 PBD binding of FITC phosphopeptide, fluorescence polarization. 360,000 compounds, 2.8% hits. P53350; also: potency is read from the fitted curve at half-maximal effect; series mostly up to about 57 µM; % is scaled to controls: 0 for no effect and ±100 for the full control effect; nearly all actives have a fitted effect of over 65% in size
# WRN helicase inh: inhibitors of human WRN helicase | Q14191 | WRN helicase unwinding, fluorescent forked duplex, kinetic | Potency, µM (highest dose often 114 µM), for inactives: top-dose activity change, negative = inhibition, hits mostly inhibitors | 360,000 compounds, 0.46% hits | AID 651768; also: potency is read from the fitted curve at half-maximal effect; % is scaled to controls: 0 for no effect and ±100 for the full control effect; nearly all actives have a fitted effect of over 55% in size
#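 WRN at 20 nM final preincubated with compound 15 min at room temperature; reaction started with 100 nM fluorophore/quencher forked duplex oligonucleotide and 2 mM ATP final. Unwinding followed kinetically by red fluorescence (ex 525, em 598 nm).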
# PI5P4Ka inh: blocks human PI5P4K alpha kinase activity; max response, %; PI5P4Kalpha enzyme, ADP-Glo luminescence, 60 min; stronger effect = lower value; AID 652105; 330,000 compounds, 1.2% hits; active = max response of -50% or lower; inconclusive = between -30% and -50%; inactive = -30% or higher; also: value at the top dose of about 77 µM; % is scaled to controls: 0 for no effect and ±100 for the full control effect
#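 Quantitative HTS of the MLSMR library against PI5P4Kalpha with substrate. ATP added last at 5 microM final; room temperature, 60 minutes. Remaining ATP depleted, ADP converted and read as luminescence.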
# TCR activator: T cell receptor activation; primary human leukocytes, anti-CD3, IL-2 HTRF, 48 h; 330,000 tested, under 10 active; Potency, µM (series often up to 9.22 µM), inactives show at the top dose activation of IL-2 secretion, usual class: activators; AID 504894; also: % of control where 0% means no effect
#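 Human primary leukocytes + a-CD3 beads + cpd, 48 hr; IL-2 in supernatant by HTRF (ex 320nm / em 665nm). No co-stimulatory signal supplied.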
# FEN1 inhibitor: human FEN1 inhibition; P39748; Potency, µM (doses to about 114 µM), inactives show at the highest dose activity change, negative = inhibition, hits mostly inhibitors; 390,000 compounds, 0.35% hits; Recombinant FEN1 flap cleavage, fluorescence, 15 min; also: potency is read from the fitted curve at half-maximal effect; % is scaled to controls: 0 for no effect and ±100 for the full control effect; nearly all actives have a fitted effect of over 65% in size
#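 Enzyme 10 nM, 15 min RT preincubation with compound; start with substrate 50 nM final; reads at 0 and 15 min; qHTS titration, four-parameter Hill fit.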
# Numbers without * were called inactive; u = inconclusive; x = no result given; [ ] = dose if it differs, or a comment. An excerpt weighted towards active compounds, which were near 3.7% of everything screened. Unless noted, calls follow the shape of the dose curve; as a rule, active = well fitted curve in the direction sought with a large enough effect; inconclusive = small, poorly fitted or top-dose-only effect, or another doubt; inactive = no such curve, though single readings can be large; an effect the other way counts as inactive or inconclusive.
SMILES,VDR inh,PLK1 PBD inh,WRN helicase inh,PI5P4Ka inh,TCR activator,FEN1 inhibitor
Cc1ccc(C(c2nnnn2C2CCCCC2)N2CCc3ccccc32)cc1 (centres undefined),-23.6%,2.0%,-4.6%,8.3,0.9%[46.1 µM],-6.0%
Cc1ccc(-c2cc(NC(=O)C(C)Oc3ccc(C)c(C)c3)on2)cc1 (centres undefined),12.3%,x,x,x,x,-5.8%
Cc1cccc(OCC(=O)Nc2ccc3c4c(cccc24)CC3)c1C,-29.1%,26.7µM*,-0.1%,-17.8,4.7%[46.1 µM],16.1%
Cc1ccc2cccc(NC(=O)COc3ccccc3Cl)c2n1,2.7%,x,x,x,x,1.9%
O=C(C[n+]1ccccc1Br)c1ccc2c(c1)CCCC2,x,x,x,x,x,-21.3%
CCCCN1C(=O)C(NC(C)=O)c2cc(Br)ccc21 (centres undefined),-14.3%,-3.9%,-3.0%,-3.2,16.8%,-14.9%
Cc1ccc(Cn2c(S(=O)(=O)O)nc3ccccc32)cc1,u,23.8µM*,-7.6%,-23.0,-3.1%,-18.2%
Cn1nc(-c2ccc(F)cc2)nc2c(=O)n(C)c(=O)nc1-2,-4.3%,x,x,x,x,-14.8%
COc1cc([N+](=O)[O-])cc(/C=N/NC(=O)c2cc(-c3ccccc3)nc3ccccc23)c1O,-14.5%,2.0%,-1.2%,-57.3*,-2.9%,-1.3%
CC(=O)Nc1ccc(C(=O)Nc2nc(-c3ccccn3)cs2)cc1,-24.1%,23.8µM*,9.5%,-19.9,3.2%,16.5%
CN1Cc2c(N3CCOCC3)nc(SCCC#N)c(C#N)c2CC1(C)C,-14.3%,-9.7%,-5.4%,-0.6,-1.7%,-0.3%
Nc1cc(=O)nc(SCC(=O)Nc2ccc(F)cc2)n1-c1ccc(Cl)cc1,7.8%,x,x,x,x,-3.6%
COc1ccc2c(c1)OC/C(=C\c1ccc(OC)c(O)c1)C2=O,20µM*,x,x,x,x,x
COc1ccc(NC2=C(Cl)C(=O)N(CCc3ccccc3)C2=O)cc1,u,9.47µM*,0.0%,-18.6,-1.9%[46.1 µM],5.8%
CCOc1ccc(-c2nnc(-c3cccs3)o2)cc1OCC,-29.7%,18.9µM*,-2.5%,-12.6,x,2.6%
O=C(OCc1ccccc1)c1cccnc1,-3.5%,x,x,x,x,x
O=C(C[n+]1ccccc1Cl)c1ccc2ccccc2c1,x,x,x,x,x,-8.5%
COc1ccc(C2=CC3=C(Br)C(=O)C(C)(OC(=O)c4ccc(Cl)nc4)C(=O)C3=CO2)cc1 (centres undefined),-7.9%,11.9µM*,u,u,0.7%,u
COc1ccc(-n2ncc3c2CC(C)(C)CC3NC(=O)c2cnc(C)cn2)cc1 (centres undefined),-17.8%,-22.0%,0.8%,-4.9,-0.8%,-1.4%
COc1ccc(CCNCc2c(C(=O)O)c(C)n(Cc3cccc(Cl)c3)c2C)c(OC)c1OC,10.9%,x,x,x,x,18.1%
CN(C)C(=O)c1ccc(-c2ccc3ncnc(Nc4ccccc4)c3c2)cc1,2.1%,x,x,x,x,x
CC(=O)N1c2c(cc(Br)cc2S(=O)(=O)N2CCN(c3ccccc3)CC2)CC1C (centres undefined),5.3%,x,x,x,x,0.5%
COc1ccc(C(=O)OCC(=O)Nc2ncc([N+](=O)[O-])s2)cc1OC,u,9.47µM*,50.1µM*,-77.4*,4.6%,35.5µM*
CC(C)(C)c1cc(C(=S)N2CCCC2)cc(C(C)(C)C)c1O,u,29.9µM*,-0.1%,2.2,x,-13.2%
O=C(O)c1ccc(CN(Cc2ccccc2)S(=O)(=O)c2ccc(Cl)cc2)cc1,u,23.8µM*,4.3%,0.5,1.1%,-8.6%
SMILES,VDR inh,PLK1 PBD inh,WRN helicase inh,PI5P4Ka inh,TCR activator,FEN1 inhibitor
N#Cc1c(NC(=O)c2nc3ncccn3n2)sc2c1CCCCC2,6.3%,-16.9%,-2.7%,2.9,-1.1%,9.7%
C=C1C(=O)O[C@@H]2[C@H]1CC[C@H](C)[C@]1(O)CCC(=O)[C@@]21C,3.5%,0.6%,-6.4%,-0.1,-2.2%,-2.3%
COc1cccc(/C=N/NC(=O)CC(=O)NCCc2ccc(OC)c(OC)c2)c1,-14.3%,26.7µM*,-7.5%,x,2.0%,-7.5%
O=C1SC(c2ccccc2)=N/C1=C/c1ccco1,20.8%,-8.2%,-0.4%,x,x,-11.7%
CC(C(=O)c1c[nH]c(C(N)=O)c1)c1ncc(C(F)(F)F)cc1Cl (centres undefined),13.6%,-10.4%,9.2%[57.1 µM],-2.1,-1.8%,1.8%
COc1cc(/C=C2/C(=O)NN(c3ccccc3)C2=O)cc(Br)c1O,u,-7.6%,-12.5%,-55.1*,-0.3%,-22.3%
CCOC(=O)Cc1csc(NC(=O)CSc2nnc(C3CC3)n2C)n1,-9.9%,1.1%,-17.3%,-3.0,-2.2%[46.1 µM],-0.4%
CCOC(=O)c1c(C)[nH]c(C)c1S(=O)(=O)N1CCN(c2ccc(Cl)cc2)CC1,5.5%,x,x,x,x,2.0%
Cc1ccc(S(=O)(=O)/N=C2/NC(=O)/C(=C\c3cc(Br)cc(Br)c3O)S2)cc1,50.1µM*,18.8%,20µM*,-78.2*,11.6%,28.2µM*
c1ccc(-c2cccc(N3CCC4(CCNCC4)CC3)c2)cc1,89.1µM*,x,x,x,x,x
COc1ccc(NC(=S)c2ccc3ccccc3n2)cc1,u,6.7µM*,17.2%,-1.3,-0.2%,-2.0%
CCOC(=O)c1sc(=S)n(C)c1NC(=O)c1ccccc1Cl,u,11.9µM*,u,-16.6,-2.4%[46.1 µM],-3.1%
COc1cc2nc(N3CCCN(C)CC3)nc(OC3CCN(C)CC3)c2cc1OC,x,x,x,x,x,-26.9%
C1CCC[C@H]2CCCN3CC[C@H](CCCCCC[C@@H]4CCCN5CC[C@H](CC1)OC45)OC23,4.2%,x,x,x,x,x
CCOc1nc(-c2ccccc2Cl)nc2ccccc12,15.3%,-1.0%,-7.0%,22.6,9.4%,17.5%
CCOc1cc(/C=N/NC(=O)c2cccs2)cc([N+](=O)[O-])c1O,11.6%,u,u,u,3.1%,-20.5%
COCCCNC(=O)c1cc2c(=O)oc3ccc(C)cc3c2s1,-11.8%,x,x,x,x,11.9%
CSc1ccc(C(c2c(C(=O)O)[nH]c3ccccc23)c2c(C(=O)O)[nH]c3ccccc23)cc1,-26.7%,10.6µM*,-8.5%[11.6 µM],-9.6,-0.4%,-5.8%
CCOC(=O)CN1C(=O)S/C(=C/c2ccc(OC)c([N+](=O)[O-])c2)C1=O,-3.4%,-8.3%,-6.2%,-5.9,1.6%[46.1 µM],-1.2%
CCOC(=O)C(NC(=O)CC)(Nc1ccc(S(=O)(=O)Nc2cc(C)on2)cc1)C(F)(F)F (centres undefined),5.8%,-11.4%,0.0%,1.3,-2.7%,4.4%
CCOc1ccc(NC(=O)CCc2c(C)nc3cc(-c4ccc(Cl)cc4)nn3c2C)cc1,-3.3%,x,x,x,x,-5.9%
O=C(Nc1ccc2c(c1)CCC2)c1cnn2c1NC(c1ccco1)CC2C(F)(F)F (centres undefined),-18.3%,26.7µM*,-5.6%,2.0,-1.0%,0.3%
CCOC(=O)c1cc(-c2ccccc2)sc1NC(=O)C(C)C,u,29.9µM*,-10.3%,-0.2,-2.2%[46.1 µM],-3.2%
O=S(=O)(NCCN1CCOCC1)c1ccc(F)c(Cl)c1,u,3.36µM*,u,u,-4.4%,4.3%

# From PubChem
